In PubChem BioAssay (EPA / NIEHS):
Where “and” joins values, the source holds several entries; their conditions need not be identical. Equal values may be shown once. Records with an inconclusive call do not appear. More than one record can exist for a structure, and the calls need not agree. Calls of active or inactive are those of the source. The calls were made as follows, unless noted: active = hit-call score of the fitted dose curve at least 0.9, where 1 is the maximum; inconclusive = response in the unintended direction; inactive = score below 0.9.

Columns and labels:
[1] = target: human Peroxisome Proliferator-activated Receptor alpha (PPARa), PPARA (gene 5465) (UniProt Q07869); test: ATG_PPARa_TRANS: Attagene TRANS-FACTORIAL HepG2 Assay for human Peroxisome Proliferator-activated Receptor alpha (PPARa) (AID 2283001);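 as to AC50: potency for gain of reporter signal over DMSO so agonist or activator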
Procedure, shortened: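 Read-out is fluorescence of reporter cDNA fragments resolved by capillary electrophoresis after RT-PCR. Human HepG2 liver cells carried transfected PPARa-Gal4 chimera and GAL4-UAS reporter units, treated 24 h; activity scored as increase over DMSO.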

[2] = read-out: Intercellular Adhesion Molecule 1 (ICAM1), ICAM1 (gene 3383); test: BSK_3C_ICAM1: BioMAP Diversity Plus: 3C Assay for Intercellular Adhesion Molecule 1 (ICAM1) Biomarker Activity (AID 2283003; active = hit-call score of the fitted dose curve at least 0.9, where 1 is the maximum; inactive = score below 0.9); details: primary human endothelial cells (HUVEC); actives raise or lower the signal
Procedure, shortened: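 HUVEC primary cells stimulated under 3C conditions; ICAM1 measured by ELISA 24 h after compound dosing. Curves fitted bidirectionally against the DMSO baseline. Overt cytotoxicity checked by SRB staining of parallel cultures.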

[3] = target: human Retinoic Acid Receptor beta (RARb), RARB (gene 5915) (UniProt P10826); test: ATG_RARb_TRANS: Attagene TRANS-FACTORIAL HepG2 Assay for human Retinoic Acid Receptor beta (AID 2283004)
Procedure, shortened: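 HepG2, transient MRTU transfection, NR–Gal4 chimera, 24 h treatment; RT-PCR plus CE fluorescence detection of reporter mRNA; gain of signal vs DMSO.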

[4] = BSK_3C_Proliferation: Cell Proliferation Assessment in the BioMAP Diversity Plus: 3C Assay (AID 2283006; active = hit-call score of the fitted dose curve at least 0.9, where 1 is the maximum; inactive = score below 0.9;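 as to AC50: potency may reflect either rise or fall in cell number versus DMSO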); details: primary human endothelial cells (HUVEC)
Procedure, shortened: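 Subconfluent HUVEC (3C system) cultured with chemical; relative cell number read at 48 h by sulforhodamine B total-protein staining (0.1% SRB after 10% TCA fixation, 560 nm). Bidirectional fit relative to DMSO.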

[5] = target: Nuclear receptor subfamily 1 group I member 2 (Homo sapiens) (UniProt O75469); test: ATG_PXR_TRANS: Attagene TRANS-FACTORIAL HepG2 Assay for human Pregnane X Receptor (PXR) (AID 2283008)
Procedure, shortened: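 Fluorescence intensity of FAM-labelled, HpaI-digested reporter amplicons, separated by capillary electrophoresis, quantifies induction. HepG2 cells with PXR-Gal4 trans-reporter system were exposed 24 h; DMSO defines baseline.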

[6] = target: human RAR-related Orphan Receptor beta (RORb), RORB (gene 6096) (UniProt Q92753); test: ATG_RORb_TRANS: Attagene TRANS-FACTORIAL HepG2 Assay for human RAR-related Orphan Receptor beta (RORb) (AID 2283010);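 as to AC50: potency for increased reporter mRNA meaning activation of RORb-Gal4 chimera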
Procedure, shortened: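 HepG2 cells transiently transfected with GAL4-UAS reporter units expressing chimeric NR-Gal4 protein; reporter mRNA measured 24 h after dosing by RT-PCR, 6-FAM labelling and capillary electrophoresis. Gain-of-signal fitted relative to DMSO baseline.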

[7] = target: human Peroxisome Proliferator-activated Receptor delta (PPARd), PPARD (gene 5467) (UniProt Q03181); test: ATG_PPARd_TRANS: Attagene TRANS-FACTORIAL HepG2 Assay for human Peroxisome Proliferator-activated Receptor delta (PPARd) (AID 2283002)
Procedure, shortened: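 Read-out is induced reporter mRNA, quantified by RT-PCR with fluorescent labelling and capillary electrophoresis after 24 h dosing. Cells are HepG2 transiently carrying multiple GAL4-UAS reporter units driven by exogenous NR-GAL4 chimeras; DMSO serves as baseline.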

[8] = target: Peroxisome proliferator-activated receptor gamma (Homo sapiens) (UniProt P37231); test: ATG_PPARg_TRANS: Attagene TRANS-FACTORIAL HepG2 Assay for human Peroxisome Proliferator-activated Receptor-gamma (PPARg) (AID 2283007)
Procedure, shortened: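 Endpoint reflects upward reporter mRNA change versus DMSO controls. Setup: transiently transfected HepG2, GAL4-UAS reporters driven by chimeric NR-Gal4, 24 h incubation, RT-PCR with capillary electrophoresis read-out.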

[9] = target: human Retinoic Acid Receptor gamma (RARg), RARG (gene 5916) (UniProt P13631); test: ATG_RARg_TRANS: Attagene TRANS-FACTORIAL HepG2 Assay for human Retinoic Acid Receptor gamma (RARg) (AID 2283009)
Procedure, shortened: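 HepG2 transiently transfected with GAL4-UAS reporter units and chimeric NR-Gal4 constructs; 24 h compound exposure. Reporter mRNA quantified by RT-PCR, FAM labeling, HpaI digestion and capillary electrophoresis; gain-of-signal versus DMSO.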

[10] = target: Retinoic acid receptor alpha (Homo sapiens) (UniProt P10276); test: ATG_RARa_TRANS: Attagene TRANS-FACTORIAL HepG2 Assay for human Retinoic Acid Receptor alpha (RARa) (AID 2283005)
Procedure, shortened: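 Reporter transcripts, measured by RT-PCR with fluorescent labeling and capillary electrophoresis after 24 h dosing, reflect activity of an exogenous human RARa–GAL4 fusion in transiently transfected HepG2. Fitted for increase relative to DMSO.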

Measured: AC50

human Retinoic Acid Receptor beta (RARb), RARB (gene 5915), sequence (P10826 whole entry, looked up, the tested form may be a part): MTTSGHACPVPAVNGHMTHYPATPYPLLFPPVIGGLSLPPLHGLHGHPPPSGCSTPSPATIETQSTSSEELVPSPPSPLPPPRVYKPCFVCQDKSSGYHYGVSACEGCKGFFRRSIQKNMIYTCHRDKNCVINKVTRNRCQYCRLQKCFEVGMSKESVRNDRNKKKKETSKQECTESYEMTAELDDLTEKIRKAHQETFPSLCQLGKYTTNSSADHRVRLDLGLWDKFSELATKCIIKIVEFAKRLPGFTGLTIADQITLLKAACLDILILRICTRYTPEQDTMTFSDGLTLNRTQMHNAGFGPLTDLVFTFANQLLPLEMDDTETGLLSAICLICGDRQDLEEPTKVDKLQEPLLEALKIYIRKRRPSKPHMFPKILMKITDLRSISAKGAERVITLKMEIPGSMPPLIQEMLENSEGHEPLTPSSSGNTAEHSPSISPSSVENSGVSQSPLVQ
human Retinoic Acid Receptor gamma (RARg), RARG (gene 5916), sequence (P13631 whole entry, looked up, the tested form may be a part): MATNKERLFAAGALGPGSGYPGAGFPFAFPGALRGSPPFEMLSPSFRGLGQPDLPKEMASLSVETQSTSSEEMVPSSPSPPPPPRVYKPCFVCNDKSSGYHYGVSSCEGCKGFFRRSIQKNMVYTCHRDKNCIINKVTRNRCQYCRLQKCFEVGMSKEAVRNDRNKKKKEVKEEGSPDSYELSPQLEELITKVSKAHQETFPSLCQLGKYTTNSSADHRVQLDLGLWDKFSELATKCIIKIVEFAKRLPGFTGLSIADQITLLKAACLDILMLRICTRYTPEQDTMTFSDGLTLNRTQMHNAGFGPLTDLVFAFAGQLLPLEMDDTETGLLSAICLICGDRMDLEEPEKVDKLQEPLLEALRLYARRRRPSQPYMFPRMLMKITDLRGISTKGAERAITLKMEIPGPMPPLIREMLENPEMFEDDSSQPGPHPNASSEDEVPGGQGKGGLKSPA
Nuclear receptor subfamily 1 group I member 2 (Homo sapiens), sequence (O75469 whole entry, looked up, the tested form may be a part): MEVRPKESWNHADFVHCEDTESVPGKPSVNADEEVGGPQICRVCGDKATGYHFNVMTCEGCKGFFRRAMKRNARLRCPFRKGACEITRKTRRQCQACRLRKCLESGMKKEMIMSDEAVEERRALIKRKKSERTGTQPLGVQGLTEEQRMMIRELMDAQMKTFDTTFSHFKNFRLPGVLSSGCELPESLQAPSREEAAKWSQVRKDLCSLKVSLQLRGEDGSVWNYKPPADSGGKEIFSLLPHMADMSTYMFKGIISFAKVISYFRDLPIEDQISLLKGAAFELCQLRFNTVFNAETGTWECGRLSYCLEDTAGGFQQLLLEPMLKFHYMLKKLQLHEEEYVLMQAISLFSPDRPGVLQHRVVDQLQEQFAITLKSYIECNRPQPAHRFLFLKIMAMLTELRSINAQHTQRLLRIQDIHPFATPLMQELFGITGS
human Peroxisome Proliferator-activated Receptor delta (PPARd), PPARD (gene 5467), sequence (Q03181 whole entry, looked up, the tested form may be a part): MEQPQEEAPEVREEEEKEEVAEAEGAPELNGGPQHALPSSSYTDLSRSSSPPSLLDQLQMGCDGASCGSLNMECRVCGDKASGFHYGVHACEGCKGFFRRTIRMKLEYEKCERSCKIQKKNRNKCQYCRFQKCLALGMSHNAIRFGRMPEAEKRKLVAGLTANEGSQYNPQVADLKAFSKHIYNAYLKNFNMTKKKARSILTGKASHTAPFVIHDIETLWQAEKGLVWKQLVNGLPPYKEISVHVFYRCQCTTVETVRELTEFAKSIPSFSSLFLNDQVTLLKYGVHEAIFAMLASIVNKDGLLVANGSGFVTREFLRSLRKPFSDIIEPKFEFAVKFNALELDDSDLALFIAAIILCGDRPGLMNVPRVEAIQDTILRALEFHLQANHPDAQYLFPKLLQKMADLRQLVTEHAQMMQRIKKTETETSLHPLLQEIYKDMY
Peroxisome proliferator-activated receptor gamma (Homo sapiens), sequence (P37231 whole entry, looked up, the tested form may be a part): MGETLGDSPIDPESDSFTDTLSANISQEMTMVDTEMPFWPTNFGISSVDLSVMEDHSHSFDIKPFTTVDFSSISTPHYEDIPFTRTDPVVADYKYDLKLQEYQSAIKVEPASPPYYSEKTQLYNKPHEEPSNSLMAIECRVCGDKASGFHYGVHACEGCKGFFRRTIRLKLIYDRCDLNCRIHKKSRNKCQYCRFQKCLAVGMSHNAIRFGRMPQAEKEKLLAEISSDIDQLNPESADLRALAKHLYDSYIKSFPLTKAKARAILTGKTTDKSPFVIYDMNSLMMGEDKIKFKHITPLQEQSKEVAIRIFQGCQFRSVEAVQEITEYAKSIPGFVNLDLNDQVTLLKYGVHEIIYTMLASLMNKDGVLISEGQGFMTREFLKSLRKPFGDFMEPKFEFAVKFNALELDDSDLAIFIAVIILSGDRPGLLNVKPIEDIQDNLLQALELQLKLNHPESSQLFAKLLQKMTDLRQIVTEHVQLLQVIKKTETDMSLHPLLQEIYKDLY
Retinoic acid receptor alpha (Homo sapiens), sequence (P10276 whole entry, looked up, the tested form may be a part): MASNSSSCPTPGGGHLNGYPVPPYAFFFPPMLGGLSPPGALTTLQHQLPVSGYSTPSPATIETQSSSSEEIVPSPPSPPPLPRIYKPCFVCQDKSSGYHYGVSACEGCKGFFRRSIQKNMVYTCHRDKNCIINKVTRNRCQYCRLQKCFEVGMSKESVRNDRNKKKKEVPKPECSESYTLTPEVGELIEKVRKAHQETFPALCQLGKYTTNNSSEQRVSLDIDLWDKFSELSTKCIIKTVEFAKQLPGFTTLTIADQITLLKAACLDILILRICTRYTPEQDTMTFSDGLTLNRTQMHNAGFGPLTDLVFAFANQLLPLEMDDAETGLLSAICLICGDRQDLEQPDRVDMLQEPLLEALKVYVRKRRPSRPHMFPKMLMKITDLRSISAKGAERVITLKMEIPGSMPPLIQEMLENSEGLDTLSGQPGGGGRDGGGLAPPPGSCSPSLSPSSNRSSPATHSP
human RAR-related Orphan Receptor beta (RORb), RORB (gene 6096), sequence (Q92753 whole entry, looked up, the tested form may be a part): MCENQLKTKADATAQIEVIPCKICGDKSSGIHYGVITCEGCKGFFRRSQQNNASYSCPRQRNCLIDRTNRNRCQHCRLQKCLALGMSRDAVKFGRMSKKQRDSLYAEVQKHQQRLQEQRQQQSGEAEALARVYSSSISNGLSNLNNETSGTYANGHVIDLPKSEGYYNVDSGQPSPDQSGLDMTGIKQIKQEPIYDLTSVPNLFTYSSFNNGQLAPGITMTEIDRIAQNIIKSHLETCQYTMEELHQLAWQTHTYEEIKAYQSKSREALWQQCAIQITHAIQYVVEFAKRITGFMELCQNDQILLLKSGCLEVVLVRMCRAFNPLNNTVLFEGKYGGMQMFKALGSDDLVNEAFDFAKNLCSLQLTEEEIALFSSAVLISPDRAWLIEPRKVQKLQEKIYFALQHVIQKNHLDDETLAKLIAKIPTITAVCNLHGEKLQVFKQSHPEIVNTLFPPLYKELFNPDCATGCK
human Peroxisome Proliferator-activated Receptor alpha (PPARa), PPARA (gene 5465), sequence (Q07869 whole entry, looked up, the tested form may be a part): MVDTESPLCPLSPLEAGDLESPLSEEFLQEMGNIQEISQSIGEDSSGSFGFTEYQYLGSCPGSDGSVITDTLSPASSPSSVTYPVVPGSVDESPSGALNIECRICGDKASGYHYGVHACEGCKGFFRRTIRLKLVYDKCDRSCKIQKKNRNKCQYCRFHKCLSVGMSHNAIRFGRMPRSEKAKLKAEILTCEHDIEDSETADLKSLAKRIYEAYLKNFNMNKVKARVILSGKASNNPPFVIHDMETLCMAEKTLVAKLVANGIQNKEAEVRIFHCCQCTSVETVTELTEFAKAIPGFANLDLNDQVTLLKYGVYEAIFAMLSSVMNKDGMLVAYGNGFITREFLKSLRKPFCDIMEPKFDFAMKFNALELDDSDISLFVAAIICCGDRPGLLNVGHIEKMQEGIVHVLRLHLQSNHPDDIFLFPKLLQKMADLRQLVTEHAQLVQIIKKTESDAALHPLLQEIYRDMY

c1ccc2ccccc2c1
inactive: [1] | [2] | [3] | [4] | [5] | [6]

c1ccc(C[n+]2cccc3ccccc32)cc1
not listed: [3] | [6] | [10]
inactive: all other assays above

O=C(O)Cc1cc(I)c(Oc2ccc(O)c(I)c2)c(I)c1
inactive: [1] | [7] | [2] | [3] | [5]
active: [4] 9.41 µM | [5] 19.4 µM

Cc1c2ccccc2c(C)c2c1ccc1ccccc12
inactive: [2] | [10] | [9]
active: [1] 148 µM | [7] 100 µM | [4] 10.4 µM | [8] 24.1 µM | [5] 2.57 µM

CCCCOC(=O)CC(CC(=O)OCCCC)(OC(C)=O)C(=O)OCCCC
inactive: [1] | [7] | [2] | [5]
active: [4] 31.5 µM | [8] 16.2 µM and 8.69 µM | [5] 3.1 µM

CN(C)C(=O)C1(N2CCCCC2)CCN(CC[C@@]2(c3ccc(Cl)c(Cl)c3)CN(C(=O)c3ccccc3)CCO2)CC1
active: [2] 36.8 µM | [4] 6.91 µM
inactive: [1] | [7] | [5]

CN(C[C@@H](CC[N+]12CCC(C3CCCCC3)(CC1)CC2)c1ccc(Cl)c(Cl)c1)C(=O)c1cc(C(F)(F)F)cc(C(F)(F)F)c1
active: [2] 39 µM | [4] 12.9 µM
inactive: [1] | [7] | [5] | [9] | [6]

O=c1[nH]sc2ccccc12
inactive: [1] | [7] | [8] | [6]
active: [2] 18.2 µM | [4] 1.55 µM

O=c1c(-c2ccc(O)cc2)coc2cc(O)cc(O)c12
active: [1] 24.2 µM and 100 µM and 25.6 µM | [4] 8.1 µM | [8] 32.7 µM [middle of 4 runs] | [5] 24.2 µM | [6] 27.4 µM
inactive: [7] | [2] | [10] | [5] | [9] | [6]

Cc1ncc(CO)c(CO)c1O
inactive: [1] | [7] | [2] | [4] | [8] | [5]

CCCCOC(=O)c1ccc(O)cc1
active: [8] 39.9 µM and 54 µM and 27.3 µM
inactive: [1] | [7] | [2] | [4] | [8] | [5] | [9]

Cc1cn([C@H]2C[C@H](N=[N+]=[N-])[C@@H](CO)O2)c(=O)[nH]c1=O
inactive: [1] | [7] | [2] | [4] | [8] | [5]

OC12N=C(c3ccccc3)SC1Cc1cc(Cl)ccc12 (stereo not given)
inactive: [1] | [7] | [2] | [6]
active: [4] 31.5 µM | [8] 0.03 µM | [5] 2.41 µM

COCC(C)OCC(C)OCC(C)O (stereo not given)
inactive: [1] | [7] | [2] | [4] | [5]

NCc1cccc(C2CCN(C(=O)c3ccc(C#Cc4ccccc4F)o3)CC2)c1
inactive: [7]
active: [1] 0.909 µM | [2] 30.1 µM | [4] 8.67 µM | [8] 1.33 µM | [5] 8.45 µM

CCCCCc1ccc(N)cc1
active: [4] 6.3 µM | [8] 100 µM and 34 µM
inactive: [1] | [7] | [2] | [8] | [5]

O=C1CCC(C2CCCCC2)CC1
active: [8] 27.6 µM [middle of 4 runs]
not listed: [5] | [9]
inactive: all other assays above

CC(C)(C)c1csc(-c2cc3cc(OCc4ccccc4CC(=O)O)ccc3o2)n1
inactive: [1] | [7] | [2] | [5]
active: [4] 18.1 µM | [8] 1.51 µM

CCOC(=O)O[C@H](C)OC(=O)c1ccc2c(c1)cc(C(=O)NC1CCN(C(C)C)CC1)n2Cc1cc(-c2ccc(Cl)s2)on1
inactive: [1] | [8] | [5]
active: [2] 8.99 µM | [4] 1.77 µM

O=C(Nc1ccc(Cl)cc1)Nc1ccc(Cl)c(Cl)c1
active: [4] 2.04 µM
not listed: [6] | [10]
inactive: all other assays above

CC(C)(C)c1cc(/C=C2\SC(N)=NC2=O)cc(C(C)(C)C)c1O
active: [2] 31.7 µM | [4] 13.4 µM | [8] 6.79 µM | [5] 4.17 µM
not listed: [6]
inactive: all other assays above

O=C(O)c1ccccc1C(=O)OCc1ccccc1
inactive: [1] | [2] | [10] | [4] | [8] | [5]

CN1C(=O)CC[C@H]1c1cccnc1
inactive: [1] | [2] | [4] | [8] | [5]

Cc1cccc2ccccc12
not listed: [3]
inactive: all other assays above

CCCCCCCCCCCO
active: [1] 100 µM | [7] 166 µM | [2] 36.8 µM | [4] 34.2 µM | [8] 62.9 µM
inactive: [5]

CC1=CC(=O)/C(=C(/C)O)C(=O)O1
inactive: [1] | [7] | [2] | [3] | [4] | [6]

CCCCCCCCCCCCO
active: [2] 36.2 µM | [4] 30.2 µM
not listed: [8]
inactive: all other assays above

CCCCCCCCOc1ccc(C(=O)c2ccccc2)c(O)c1
active: [4] 30.1 µM
inactive: all other assays above

Clc1cc(Cl)c2c(c1)N=C1CCCCCN1C2
active: [8] 16.1 µM | [5] 20.2 µM
not listed: [6] | [10]
inactive: all other assays above

COc1cc(C(=O)NC2CCN(C)CC2)ccc1Nc1ncc2c(n1)N(C1CCCC1)CC(F)(F)C(=O)N2C
inactive: [1] | [2] | [8] | [5] | [6]
active: [7] 3.45 µM | [4] 3.69 µM

CCCOC(=O)c1cc(O)c(O)c(O)c1
inactive: [7] | [2] | [5] | [9]
active: [1] 27.7 µM | [4] 10.5 µM | [8] 31.8 µM

Cc1ccc(C(C)C)cc1
inactive: [1] | [7] | [2] | [3] | [4] | [5]

COc1ccc2cc(S(=O)(=O)N[C@H](CC(=O)N[C@H](Cc3ccc(CN4[C@H](C)CCC[C@@H]4C)cc3)C(=O)N(C)C(C)C)c3ccc4c(c3)OCO4)ccc2c1
active: [4] 22 µM
inactive: [1] | [2] | [8] | [5]

CC(O)CC(C)(C)O (stereo not given)
not listed: [7]
inactive: all other assays above
